PubChem BioAssay (NCI)
Compounds without any hit were thinned out: in the full panel of roughly 79,000, 15% have a hit. Values without a mark were called inactive. Calls of active or inactive are those of the source. No stated cut-off is given here; in the data, active means growth inhibition above about 70%; inactive means the rest.

How the values were obtained:
[1] = NCI Yeast Anticancer Drug Screen. Data for the rad50 strain (AID 155);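 further: 0% = growth of vehicle-only cultures of the same strain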; conditions: S. cerevisiae rad50 strain growth inhibition; at 50.0 µM; hits give high values
Outline: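 Readout: growth inhibition relative to vehicle-treated cultures. Compound exposure was carried out in a genetically defined yeast strain deficient in DNA damage repair.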

[2] = NCI Yeast Anticancer Drug Screen. Data for the mec2-1 strain (AID 157); conditions: S. cerevisiae mec2-1 strain, at 50.0 µM, hits give high values
Outline: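 Mutant yeast (mec2-1) grown with compound; growth inhibition relative to vehicle control reported.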

[3] = NCI Yeast Anticancer Drug Screen. Data for the sgs1 mgt1 strain (AID 161);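 further: 0% = growth of cultures given vehicle only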; conditions: S. cerevisiae sgs1 mgt1 strain, at 50.0 µM, hits give high values
Outline: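 Growth of a repair-deficient yeast mutant was monitored after compound treatment and expressed as inhibition relative to vehicle-treated cultures.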

[4] = NCI Yeast Anticancer Drug Screen. Data for the cln2 rad14 strain (AID 165);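 further: 0% = growth equal to vehicle treated cultures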; conditions: S. cerevisiae cln2 rad14 strain, at 50.0 µM, hits give high values
Outline: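 Readout is yeast growth inhibition versus vehicle-treated controls, using a strain with cln2 and rad14 alterations exposed to compound.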

[5] = NCI Yeast Anticancer Drug Screen. Data for the bub3 strain (AID 167); conditions: S. cerevisiae bub3 mutant strain, at 50.0 µM, hits give high values
Outline: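 Readout: yeast growth inhibition, expressed relative to vehicle-only wells. The test organism is a mutant strain from a panel with lesions in DNA repair or checkpoint genes.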

[6] = NCI Yeast Anticancer Drug Screen. Data for the mlh1 rad18 strain (AID 175); conditions: S. cerevisiae mlh1 rad18 strain growth inhibition; at 50.0 µM; hits give high values
Outline: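 Genetically defined yeast (DNA repair-deficient) exposed to compounds; growth inhibition determined relative to vehicle.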

SMILES | growth inhibition [1] | growth inhibition [2] | growth inhibition [3] | growth inhibition [4] | growth inhibition [5] | growth inhibition [6]
C=CCCCCCCCCC(=O)Nc1ccc(Cl)cc1C(=O)c1ccccc1 | -2.3% | 0% | 4.3% | 28.2% | -7.95% | 13.8%
C[CH2][Sn]([I])([CH2]C)[CH2]C | 96% (active) | 98% (active) | 97.1% (active) | 98.3% (active) | 98.1% (active) | 98.5% (active)
CCNP(=O)(OCC)OCC | 9.9% | -15.6% | 12.2% | 24.4% | 7.6% | 17.9%
CCCCCC(=O)C[n+]1ccccc1 (tested in a mixture with another compound) | -11.7% | -1.4% | -20% | -36% | 24.4% | -9.15%
Oc1ccc(Cl)cc1Br | -2.4% | -14.6% | -1.1% | 12% | -23.4% | -0.15%
Nc1cc(S(=O)(=O)F)cc(Cl)c1O | 25.2% | -3.55% | 14.9% | -61.2% | 23.2% | 24.6%
CC1(C)C(=O)/C(=N\O)C[C@@]2(C)C1=CC[C@@H]1[C@@H]2CC[C@]2(C)C(=O)/C(=N/O)C[C@@H]12 | 1.55% | -5.25% | -0.05% | -45.1% | -1% | -12.1%
C/C=C1/CN2CCC1CC2C(O)c1ccnc2ccc(OCCO)cc12 (stereo unspecified) | -8.4% | -13.2% | -2.35% | -9.35% | -24.6% | 24.9%
NC1CC2NC3CCCCC3NC2CC1N (stereo unspecified) | 14.8% | 6.25% | -0.6% | 19.5% | -22.4% | 6.55%
C1C[N-]CC[N-]1.C1C[N-]CC[N-]1.[Zn] | 98.7% (active) | 99.5% (active) | 99.5% (active) | 98.8% (active) | 99.4% (active) | 99.3% (active)
[Cl][Hg][c]1cccs1 | 99.6% (active) | 99.8% (active) | 99.5% (active) | 99.5% (active) | 99.7% (active) | 99.6% (active)
Cc1cn([C@H]2CC3C(CON3C)O2)c(=O)[nH]c1=O (stereo partly specified) | 3.3% | 7.55% | 1.15% | -3.55% | -8.55% | -37.4%
O=c1oc2ccccc2c(O)c1C(c1ccc2c(c1)OCO2)c1c(O)c2ccccc2oc1=O | -5.8% | -4.75% | 34.7% | 7% | 3.65% | 28.4%
ClCc1ccc(Cl)c(Cl)c1 | 16.1% | 3.8% | -3.05% | 10.4% | 1.5% | -20.4%
C[N+](C)(Cc1ccc([N+](=O)[O-])cc1)c1ccc(N(CCCl)CCCl)cc1 | -4% | -24.3% | -33% | -15.4% | -21.8% | 10.8%
CO[C@@]12[C@@H]3N[C@@H]3CN1C1=C(C(=O)C(NCCC#N)=C(C)C1=O)[C@@H]2COC(N)=O | -15.8% | 13.2% | -13.1% | 10.6% | -5.3% | 55.6%
c1ccc2c(c1)sc1ccccc12 | 15.5% | -13.7% | 16.9% | -29.4% | -8.6% | 15.2%
Cc1cccc(C)c1NC(=O)C(=O)C1C(=O)NC(=O)NC1=O | -45.5% | -2.6% | -6% | 15.8% | -17.1% | -31.9%
Nc1ccc(P(=O)(O)O)cc1 | -7.8% | -9.55% | -11.7% | -36.1% | -1.05% | -3.95%
NCC(O)CSP(=O)(O)O (stereo unspecified) | -10.9% | -9.85% | -18.9% | 24.5% | -3.8% | -0.6%
COc1cc2c(cc1OC)C(c1ccc(O)c(O)c1)CNC2 (stereo unspecified) | -27.8% | -7.9% | -31.1% | -10.1% | -21.1% | -5.3%

SMILES | growth inhibition [1] | growth inhibition [2] | growth inhibition [3] | growth inhibition [4] | growth inhibition [5] | growth inhibition [6]
CP1(=S)CCC2=C1CCc1cc(O)ccc12 (stereo unspecified) | 14.4% | -31.8% | 0.4% | -29.8% | -3.65% | 21.4%
CCN(CC)CC(O)c1ccc(Br)cc1 (stereo unspecified) | 0.85% | -20.1% | -0.25% | -3.55% | 2.65% | 5.7%
Nc1cc(N=Nc2ccc([As](=O)(O)O)cc2)ccc1O | 7.95% | 13.4% | -5.2% | 11% | 16.6% | 16.9%
O=[N+]([O-])c1ccc(/C=C/c2ccc(S(=O)(=O)F)cc2Cl)c(Cl)c1 | -13.2% | -11.2% | 0.75% | -34.3% | -6.7% | -4.35%
C1CCN2CC3CONC3C2C1 (stereo unspecified) | -11.3% | -7.5% | 2.05% | 13.7% | -6.2% | -3.05%
Cc1cc(NC(=O)Oc2ccc([N+](=O)[O-])cc2)ccc1S(=O)(=O)F | 1.85% | 39.4% | 14.2% | 4% | 28.6% | 35%
CCCOC(C(=O)OC1CCC2CCC1N2C)(c1ccccc1)c1ccccc1 (stereo unspecified) | 5.4% | -0.5% | 17.8% | 13.8% | 28.8% | 32.9%
O=[N+]([O-])c1ccccc1CBr | 52.8% | 34.5% | 57% | 34.9% | 33.5% | 42%
CN1CN(c2ccccc2)C2(CCN(CCC3COc4ccccc4O3)CC2)C1=O (stereo unspecified) | -15.4% | -10.3% | -10.1% | -1.4% | -4.45% | -1.35%
N#CS.[Co+3].[NH-]CC[NH-].[NH-]CC[NH-].[NH-]CC[SH2+] | 12.2% | 43% | 13.2% | 3.2% | 35.6% | 9.65%
CC[C@@H](C)C(=O)O[C@H]1[C@H](O)[C@H]2[C@@H](CN3C[C@@H](C)CC[C@H]3[C@@]2(C)O)[C@@H]2C[C@]34O[C@@]5(O)[C@@H](OC(=O)[C@](C)(O)[C@@H](C)O)CC[C@@]3(C)[C@@H]5[C@@H](OC(C)=O)[C@@H](OC(C)=O)[C@H]4[C@@]21O | 8.75% | 6.25% | -23.6% | 12.6% | 4.9% | 25.5%
C[C@]12CCC(=O)C[C@@H]1CC[C@@H]1[C@@H]2CC[C@]2(C)[C@@H]3OCCC[C@H]3C[C@@H]12 | 22.4% | -0.5% | 46.5% | 14.7% | 19.1% | 39.2%
CCOC(=O)OC1(c2ccccc2)CCN(C)CC1 | -12.2% | 5.75% | -4.55% | 34.3% | 21.4% | 21.4%
CN(C)CCCc1c[nH]c2ccccc12 | -20.4% | -6.6% | -4.85% | -7.5% | -52.5% | 8.25%
CCC1CN(CC(=O)c2ccc(Br)cc2)CCO1 (stereo unspecified) | 5.4% | 3.35% | 39.9% | 20.6% | 48.6% | 25%
Cc1c([As](=O)(O)O)ccc2nc3c(C)c([As](=O)(O)O)ccc3nc12 | 24.5% | 1.25% | 15.4% | 9.25% | 2.4% | 21.6%
Cn1nnnc1NC#N | -9.15% | 4.85% | 1% | 6.7% | 23.4% | -4.25%
CO[C@@]12[C@H](COC(N)=O)C3=C(C(=O)C(C)=C(NCCO)C3=O)N1C[C@@H]1N[C@@H]12 | 3.75% | -27.1% | 21.1% | -0.4% | 7.35% | -7.45%
Cc1ccc(N)cc1 | 2.1% | -2.55% | -7.2% | -1.1% | 9.4% | 1.3%
CC([OH2+])CNCCN.CC([OH2+])CNCCN.O=[N+]([O-])[O-].[Cu+2] (stereo unspecified) | -10.1% | -8.95% | 5.25% | -39.6% | -0.7% | 0.2%
